Measurements: PubChem BioAssay AID1851 (National Center for Advancing Translational Sciences (NCATS), 2009)
Hit rate of the full screen: of about 16,000 compounds, about 2,600 (16%) were called active. Not shown: some 20% with an inconclusive outcome. This is one part of a sample in which actives are shown more often than they occur. Values without a mark were called inactive. Calls follow the shape of the dose curve; as a rule, active = well fitted curve in the direction sought with a large enough effect; inconclusive = small, poorly fitted or top-dose-only effect, or effect the other way; inactive = no such curve, though single readings can be large or run the other way.

target: Cytochrome P450 2D6 (Homo sapiens) (UniProt P10635); experiment: Cytochrome panel assay with activity outcomes; settings: recombinant CYP, pro-luciferin dealkylation, luminescence, p450-cyp2d6; series mostly up to 57.1 µM; activity, negative = inhibition: at the top concentration
Sequence (P10635 whole entry, looked up): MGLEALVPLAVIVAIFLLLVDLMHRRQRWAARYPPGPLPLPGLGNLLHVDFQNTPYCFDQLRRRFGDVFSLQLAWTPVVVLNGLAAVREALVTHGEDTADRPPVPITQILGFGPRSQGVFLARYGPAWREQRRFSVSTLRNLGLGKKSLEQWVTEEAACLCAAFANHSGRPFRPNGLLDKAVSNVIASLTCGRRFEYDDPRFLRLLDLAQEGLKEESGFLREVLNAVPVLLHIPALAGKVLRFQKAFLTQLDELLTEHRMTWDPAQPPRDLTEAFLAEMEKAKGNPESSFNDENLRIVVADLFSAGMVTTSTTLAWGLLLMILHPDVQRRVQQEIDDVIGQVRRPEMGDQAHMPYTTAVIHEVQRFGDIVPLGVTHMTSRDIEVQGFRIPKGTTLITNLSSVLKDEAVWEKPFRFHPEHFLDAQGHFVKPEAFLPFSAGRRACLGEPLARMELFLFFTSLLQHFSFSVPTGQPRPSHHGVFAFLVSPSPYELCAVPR
% is scaled to controls: 0 for no effect and ±100 for the full control effect.

Compound	activity, negative = inhibition	AC50
Oc1ccc([C@H](O)[C@@H]2CCCCN2)cc1O	15.6% [at 11.4 µM]	–
CO[C@@H]1CC=C2CCN3CCC4=C(CC(=O)OC4)[C@]23C1	-6.15%	–
CC1=C2C(=O)[C@@H]3[C@@H](CC=C4C[C@@H](O)CC[C@@]43C)[C@H]2CC[C@@]12O[C@H]1C[C@H](C)CN[C@H]1[C@@H]2C	9.41% [at 11.4 µM]	–
NC(N)=Nc1ccc2[nH]c3c(c2c1)C[C@]1(O)[C@@H]2Cc4ccc(O)c5c4[C@]1(CCN2CC1CC1)[C@H]3O5	2.41%	–
O=C(C[C@H](c1ccccc1)c1c(O)c2ccccc2oc1=O)c1ccccc1	12.6% [at 11.4 µM]	–
CCc1ccc(CCN2CCCCC2)nc1	–	1.58 µM (active)
O=S1(=O)N(CCN2CC=C(c3c[nH]c4cc(F)ccc34)CC2)c2cccc3c2N1CCC3	–	0.2 µM (active)
CCCCN1C(=O)/C(=C\c2ccco2)C(=O)N(CCc2ccccc2)C1=O	–	inactive
O=C(c1cc(=O)[nH]c2ccc(Br)cc12)N1CCC2(CC1)OCCO2	1.7%	–
Cc1cc2c(C(F)(F)F)cc(=O)oc2c2c1NCCC2	-6.37%	–
CC[N@+]1(C)CCC[C@@H](OC(=O)C(O)(c2ccccc2)c2ccccc2)C1	–	5.01 µM (active)
COC(=O)[C@@]1(Cc2ccc(F)cc2)[C@H]2c3cc(C(=O)N(C)C)[nH]c3C[C@H]2CN1C(=O)c1ccccc1	-16.4%	–
NCCc1ccc(O)cc1	-10.7%	–
C[C@@H]1OC=C2[C@@H](O)[C@H]3O[C@H]3C(=O)[C@@]23[C@H]1[C@H]1C2=C([C@@H](O)[C@H]4O[C@@H]4C2=O)[C@@H]3O[C@@H]1C	1.81% [at 11.4 µM]	–
CCCCc1nc2ccccc2c(=O)n1-c1ccc(Cl)cc1[N+](=O)[O-]	–	inactive
NC(=NCCc1ccc(I)cc1)SCCCc1cnc[nH]1	9.29%	–
O=C(O)[C@H]1[O][Sb][O][C@@H](C(=O)O)C1O (stereo partly specified)	-8.1% [at 11.4 µM]	–
Fc1ccc(CCNCc2ccc(Cl)c(Cl)c2)cc1	–	0.398 µM (active)
CCN1C[C@@]2(COC)CC[C@H](O)[C@@]34[C@@H]2C[C@@H]([C@@H]13)[C@]1(O)C[C@@H](OC)C2C[C@H]4[C@H]1[C@H]2OC(C)=O	–	inactive

Compound	activity, negative = inhibition	AC50
O=C(CCCN1CCC2(CC1)C(=O)N(Cc1cccc(F)c1)CN2c1ccccc1)c1ccc(F)cc1	–	3.16 µM (active)
O[C@@H](c1cc(-c2ccccc2)nc2c1ccc1ccccc12)[C@@H]1CCCCN1	–	3.16 µM (active)
CN(C)C=C1C(=O)N(C2CCCCC2)C(=O)N(C2CCCCC2)C1=O	10.7%	–
CC(=O)NBr	4.43%	–
N=C(N)c1ccc(-c2ccc(-c3ccc(C(=N)N)cc3)o2)cc1	11.8% [at 11.4 µM]	–
c1ccc(CCCCN2CCC(c3ccccc3)CC2)cc1	–	0.0398 µM (active)
CCOC(=O)c1ncn2c1CN(C)C(=O)c1cc(F)ccc1-2	-7.93%	–
C[N+](C)(C)[C@H](Cc1c[nH]c(=S)[nH]1)C(=O)O	-8.35% [at 11.4 µM]	–
CC[C@@H](C)[C@H]1O[C@]2(CC[C@@H]1C)C[C@@H]1C[C@H](C/C=C(/C)[C@H](O[C@@H]3C[C@H](OC)[C@H](O[C@@H]4C[C@H](OC)[C@@H](O)[C@H](C)O4)[C@H](C)O3)[C@@H](C)/C=C\C=C3CO[C@@H]4[C@H](O)C(C)=C[C@@H](C(=O)O1)[C@]34O)O2 (tested in a mixture with another compound)	5.21%	–
CCOP(=O)(OCC)C(NC(C)=O)C(Cl)(Cl)Cl (stereo unspecified)	2.71%	–
Ic1ccccc1CN[C@@H]1C2CCN(CC2)[C@H]1C(c1ccccc1)c1ccccc1	–	0.0631 µM (active)
O=C(O)[C@@H]1C[C@H]1[C@@H](NP(=O)(c1ccccc1)c1ccccc1)c1ccccc1	-3.03%	–
CCOC(=O)[C@@H]1[C@@H]2c3ccccc3-c3ccccc3[C@H]2C[C@H]1O	-5.13% [at 11.4 µM]	–
Nc1nc(N)c2nc(CNc3ccc(C(=O)N[C@H](CCC(=O)O)C(=O)O)cc3)cnc2n1	-1.59%	–
Cc1cc(C)cc(C(=O)OC2C[C@H]3CC[C@@H](C2)N3C)c1 (stereo partly specified)	–	0.251 µM (active)
O=c1c2ccccc2c2ccccc2c(=O)n1-c1cc2c3ccccc3ccc2c2ccccc12	2.85% [at 11.4 µM]	–
C/C(O)=C(/C#N)C(=O)Nc1cc(Br)ccc1Br	2.34%	–
COCOc1ccc(Br)cc1C(=O)/C=C\c1ccc2c(c1)OCO2	–	3.16 µM (active)
CCn1cnc2c(Nc3cccc(Cl)c3)nc(N[C@@H]3CCCC[C@H]3N)nc21	–	25.1 µM (active)

Compound	activity, negative = inhibition	AC50
CC(C)COC(=O)OCN1C(=O)CN(CCN2CC(=O)N(COC(=O)OCC(C)C)C(=O)C2)CC1=O	2.09%	–
CN1CC[C@@]2(CCCN(C(=O)Oc3ccccc3)C2)C1	-12.1%	–
CC[C@H]1CN2CC[C@@H]1C[C@H]2[C@@H](O)c1ccnc2ccc(OC)cc12	–	3.16 µM (active)
O=c1[nH]c(=O)n([C@H]2C[C@H](O)[C@H](CO)O2)cc1/C=C\Br	-3.53%	–
CCC12CN3CC(CC)(CN(C1)C3c1cccnc1)C2=O (stereo unspecified)	-5.29%	–
O=c1cccc2n1CC1CNC[C@H]2C1	–	inactive
C=CCN1C(=O)NC(=O)/C(=C/c2cccn2C)C1=O	26.3%	–
CCCCCCCCCCCCCC(=O)O[C@H]1[C@@H](C)[C@@]2(O)[C@@H](C=C(CO)C[C@]3(O)C(=O)C(C)=C[C@@H]23)C2C(C)(C)[C@]21OC(C)=O (stereo partly specified)	-9.86%	–
N[C@@H](Cn1cc(I)c(=O)[nH]c1=O)C(=O)O	13.8%	–
COc1ccc2[nH]cc(C3=CCNCC3)c2c1	-4.23%	–
O=C(O)Cc1ccc([N+](=O)[O-])cc1[N+](=O)[O-]	5.45% [at 11.4 µM]	–
CN(C)C(=O)Oc1ccc[n+](C)c1	11.3%	–
CCCCCCC[n+]1ccc(-c2cc[n+](CCCCCCC)cc2)cc1	–	7.94 µM (active)
CCOC(=O)c1[nH]c(C)c(C(=O)N2CCC3(CC2)OCCO3)c1C	8.23%	–
C[C@@H](COc1ccccc1)N(CCCl)Cc1ccccc1	–	1.58 µM (active)
CC1=C2[C@@H]3OC(=O)[C@@H](C)[C@@H]3CC[C@]2(C)C=CC1=O	-7.67% [at 25.6 µM]	–
C[C@@]12CC[C@H](O)C[C@@H]1CC[C@@H]1[C@@H]2CC[C@@]2(C)[C@@H](C3=CC(=O)OC3)[C@H](O)C[C@]12O	17.5% [at 11.4 µM]	–
Cc1nc2ccccc2c(=O)n1-n1cnnc1	2.1%	–
